Values joined by “and” are separate entries in the source; they are usually repeats but may differ in a detail not shown here. Identical values can stand only once. Screen size: about 360,000 compounds; about 4,200 (1.2%) were called active.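 Rule for the calls: active = mean replicate inhibition at least 60% with every replicate also reaching 60%; inconclusive = only one of the two criteria is met; inactive = mean below 60% and not all replicates reaching 60%.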 This excerpt belongs to a sample that is enriched for actives. Some compounds were tested as several samples or in several runs, with calls that do not always agree.
Experiment: inhibitors of PAX8-driven TPO luciferase reporter, primary screen, RMG-I cells, single concentration (AID 652154);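 note: luciferase light reporting Pax8 driven TPO promoter activity; plate controls were median of neutral control wells for no effect and mitoxantrone controls for full effect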
Details: SteadyGlo, 24 h, at 12.6 µM, stronger effect = higher value

SMILES | inhibition
COc1cccc(-c2cnc3c(c2)C(=O)N([C@H](C)CO)C[C@H](C)[C@@H](CN(C)Cc2ccc(C(=O)O)cc2)O3)c1 | 9.85% (inactive)
Cc1ccc2nc(-c3ccc(Br)cc3)cn2c1 | 92.9% (active)
O=c1oc2ccccc2cc1-c1cn(-c2ccccc2)c(=S)[nH]1 | 62.6% (active)
Cn1cnc(S(=O)(=O)N2C[C@@H]3N[C@H](C2)C3c2ccc(/C=C/c3ccccc3)cc2)c1 (stereo not given in full) | -2.85% (inactive) and -1.61% (inactive)
O=C(Nc1cccc(F)c1)N[C@@H]1CC[C@@H](CCn2cc(Cc3ccccc3)nn2)O[C@@H]1CO | 3.01% (inactive)
COc1ccc(C(=O)NC(=S)NNC(=O)c2c(-c3ccccc3)noc2C)cc1 | 103% (active)
COc1ccc(NC(=O)N(C)C[C@H]2Oc3ccc(N(C)C)cc3C(=O)N([C@@H](C)CO)C[C@H]2C)cc1 | -20.3% (inactive)
CC(C)NC(=O)Nc1ccc2c(c1)C(=O)N([C@@H](C)CO)C[C@H](C)[C@H](CN(C)C(=O)c1ccccc1)OCCCC[C@@H](C)O2 | 3.59% (inactive)
COc1ccccc1S(=O)(=O)N(C)C[C@H]1Oc2cc(C#CCC3CCCC3)ccc2S(=O)(=O)N([C@@H](C)CO)C[C@H]1C | 77.3% (active)
CC(=O)Nc1ccc2c(c1)C(=O)N(C)[C@@H]1CC[C@H](CC(=O)NCc3ccccc3)O[C@H]1CO2 | -2.89% (inactive)
Cc1ccccc1S(=O)(=O)NCC[C@@H]1CC[C@H](NC(=O)C2CCC2)[C@@H](CO)O1 | 6.58% (inactive)
C[C@H]1CN([C@@H](C)CO)S(=O)(=O)c2ccc(C3=CCCC3)cc2O[C@H]1CN(C)C(=O)Cc1ccncc1 | 1.78% (inactive)
C=CCC[C@@H](Cc1ccc(F)cc1)C(=O)OC[C@@H](C)NC(=O)[C@H](CC=C)CC(=O)N(CCO)Cc1ccccc1 | 31.4% (inactive)
C[C@@H]1CCCCO[C@H](CN(C)CC2CC2)[C@@H](C)CN([C@H](C)CO)C(=O)c2cc(NC(=O)Nc3ccc(F)cc3)ccc2O1 | 2.41% (inactive)
COc1ccc(CN2C(=O)C(CC(=O)NCCCCc3ccccc3)CC(C(=O)N3CCOCC3)=C2C)cc1 (stereo not given) | 91.4% (active)
O=C1NC(Cc2ccccc2)c2nc3ccc(Br)cc3c(=O)n2-c2cc3ccccc3cc21 (stereo not given) | 34.1% (inactive)
C[C@@H](O)C#Cc1ccc([C@@H]2[C@H]3CN(S(=O)(=O)c4ccccc4)CCCCN3[C@H]2CO)cc1 | -13.8% (inactive)
CN(C)C(=O)c1ccc(-c2ccc([C@H]3[C@H](CO)N4C(=O)CN(C(=O)C5CCCC5)C[C@@H]34)cc2)cc1 | -16.1% (inactive)
O=C(OCC(=O)N1CCN(C(=O)c2ccco2)CC1)c1cccc(O)c1 | -23.5% (inactive)
C[C@@H]1CN([C@@H](C)CO)C(=O)c2cc(NC(=O)NC3CCCCC3)ccc2O[C@@H](C)CCCCO[C@H]1CN(C)Cc1ccccc1 | -10.1% (inactive)
O=C(Nc1cccc(NC(=O)c2ccccc2[N+](=O)[O-])c1)c1ccccc1Cl | -26.3% (inactive)
CC(=O)Nc1cccc(NC(=O)c2ccc3c(c2)CCN3S(C)(=O)=O)c1 | -7.18% (inactive)

SMILES | inhibition
Cn1c(CC(=O)NNC(=O)c2ccccc2F)nc2ccccc21 | 74.1% (active)
C[C@H](CO)N1C[C@H](C)[C@@H](CN(C)Cc2ccccn2)Oc2ncc(-c3cccc(F)c3)cc2C1=O | -0.625% (inactive)
COCC(=O)Nc1ccc2c(c1)C(=O)N(C)C[C@@H](OC)[C@H](C)CN(C(=O)c1ccccn1)[C@@H](C)CO2 | 2.92% (inactive)
Cc1cc(C(=O)N/N=C\C(Br)=C\c2ccccc2)c(C)o1 | 63% (active)
O=S(=O)(Cc1ccccc1)N1CCCCN2[C@@H](CO)[C@@H](c3ccc(-c4ccc(F)cc4)cc3)[C@@H]2C1 | 44.5% (inactive)
C[C@H]1CCCCO[C@H](CN(C)C(=O)NC2CCCCC2)[C@@H](C)CN([C@@H](C)CO)C(=O)c2cc(NC(=O)Nc3ccc4c(c3)OCO4)ccc2O1 | 66.1% (active)
CCC(=O)N1C[C@@H](C)[C@@H](OC)CN(C)C(=O)c2ccc(NC(=O)C3CCCCC3)cc2OC[C@@H]1C | -13.2% (inactive)
COc1ccc(CNC(=O)CCCn2nc(C)c([N+](=O)[O-])c2C)cc1 | 2.46% (inactive)
CC1(C)CC(=O)C=C(N2CCOCC2)C1 | 7.18% (inactive)
COc1cccc(C(=O)Nc2nnc(S(=O)(=O)N(C)c3ccccc3)s2)c1 | 2.52% (inactive)
CS/C(=C\C(=O)c1ccco1)Nc1ccccc1Cl | 30.8% (inactive)
CCC(=O)Nc1ccc2c(c1)C(=O)N(C)C[C@H](OC)[C@H](C)CN(CCC(F)(F)F)[C@H](C)CO2 | -9.12% (inactive)
C[C@H](CO)N1C[C@H](C)[C@@H](CN(C)C(=O)Nc2ccnc(N3CCOCC3)c2)OCc2ccccc2-c2ccccc2C1=O | -26.9% (inactive)
O=C1/C(=C\c2ccc([N+](=O)[O-])cc2)CS(=O)(=O)C/C1=C/c1ccc([N+](=O)[O-])cc1 | 122% (active)
COc1ccc(S(=O)(=O)N(C)C[C@H]2OCCCC[C@H](C)Oc3ccc(NS(=O)(=O)c4ccc(F)cc4)cc3C(=O)N([C@@H](C)CO)C[C@@H]2C)cc1 | 75.4% (active)
COc1ccccc1NC(=O)N1CCCCN2[C@H](CO)[C@H](c3ccc(C#CC4CC4)cc3)[C@@H]2C1 | 8.7% (inactive)
C[C@@H]1CCCCO[C@H](CN(C)S(C)(=O)=O)[C@@H](C)CN([C@H](C)CO)C(=O)c2cc(NS(=O)(=O)c3ccc(Cl)cc3)ccc2O1 | 7.33% (inactive)
O=C(O)C(=Cc1ccc([N+](=O)[O-])cc1)CCc1ccccc1 | 8.95% (inactive)
COc1ccccc1/C=C1\SC(=O)N(CCC(=O)N(C)C2CCS(=O)(=O)C2)C1=O (stereo not given) | -11.6% (inactive)
Cc1noc(C)c1S(=O)(=O)Nc1ccc2c(c1)CC(=O)N([C@@H](C)CO)C[C@@H](C)[C@@H](CN(C)C(=O)Nc1ccc(C(F)(F)F)cc1)O2 | 4.57% (inactive)
CN(c1ccccc1)S(=O)(=O)c1cc(C(=O)OCC(=O)N2CCN(C(=O)c3ccco3)CC2)ccc1Cl | 80.9% (active)
COc1ccc2c3c([nH]c2c1)[C@H](CO)N(C(=O)C1CCCCC1)CC31CCN(C(=O)c2ccncc2)CC1 | 3.94% (inactive)

SMILES | inhibition
CC(C)NC(=O)Nc1ccc2c(c1)C(=O)N([C@H](C)CO)C[C@H](C)[C@H](CN(C)Cc1ccc(C(=O)O)cc1)OCCCC[C@@H](C)O2 | 2.34% (inactive)
COc1ccc2[nH]c(C(=O)N/N=C/c3cc(OC)c(OC)c(OC)c3)cc2c1 | 85.3% (active)
Cc1ccc(-c2cnc3c(c2)C(=O)N([C@H](C)CO)C[C@H](C)[C@@H](CN(C)C(=O)c2cccc(F)c2)O3)cc1 | 6.03% (inactive)
O=C(C[C@H]1CC[C@@H](NC(=O)Nc2cc(F)ccc2F)[C@@H](CO)O1)NCc1ccncn1 | 0.809% (inactive)
Cn1cnc(S(=O)(=O)N2C[C@H](O)COC[C@@H]3O[C@H](CC(=O)NC4CCCC4)CC[C@H]32)c1 | -34% (inactive)
O=C(Nc1ccccc1)N[C@@H]1CC[C@H](CCNS(=O)(=O)c2ccccc2F)O[C@@H]1CO | -8.59% (inactive)
C[C@@H]1CN([C@H](C)CO)C(=O)c2cc(NC(=O)Nc3ccc(C(F)(F)F)cc3)ccc2O[C@@H](C)CCCCO[C@@H]1CN(C)Cc1ccc(C(F)(F)F)cc1 | -27.4% (inactive)
CCC(=O)N(C)C[C@@H]1Oc2ncc(C#C[C@H](C)O)cc2C(=O)N([C@@H](C)CO)C[C@@H]1C | -26.1% (inactive)
Cc1onc(-c2ccccc2)c1C(=O)NNC(=S)NC(=O)c1ccc(F)cc1 | 69.8% (active)
CC(C)NC(=O)N1C[C@H]2[C@@H](c3ccccc31)[C@H](CO)N2C(=O)c1ccccc1F | -9.19% (inactive)
Cc1ccc(S(=O)(=O)NC(C(=O)N2CCOCCOCCOCCOCC2)c2ccccc2)cc1 (stereo not given) | 5.5% (inactive)
Cn1cnc(S(=O)(=O)N2C[C@@H]3N[C@H](C2)C3c2ccc(-c3ccccc3F)cc2)c1 (stereo not given in full) | 77.5% (active) and 26.1% (inactive)
Cc1noc(C)c1S(=O)(=O)N(C)C[C@@H]1OCCCC[C@@H](C)Oc2ccc(NC(=O)Nc3ccccc3)cc2C(=O)N([C@H](C)CO)C[C@@H]1C | 4.8% (inactive)
Cc1csc(NC(=O)CSc2nc(=O)cc(N)n2-c2ccc(F)cc2)n1 | -0.606% (inactive)
COC(=O)C[C@@H]1CC[C@H]2[C@H](COc3ccc(NC(=O)c4ccccc4F)cc3C(=O)N2C)O1 | 9.97% (inactive)
COc1ccccc1-n1c(SCC(=O)Nc2cccc(C(=O)O)c2)nnc1-c1ccccc1O | 19% (inactive)
Cc1ccccc1-c1ccc([C@@H]2[C@@H](CO)N3CCCCN(C(=O)Nc4cccc(F)c4)C[C@H]23)cc1 | 10.4% (inactive)
C/C=C/c1ccc([C@@H]2[C@H](CO)N(C(C)=O)[C@H]2CN(CC)C(=O)CN(C)C)cc1 | 9.68% (inactive)
Fc1ccc(/C=N/n2c(COc3ccccc3)n[nH]c2=S)cc1 | -9.55% (inactive)
O=C(c1cccc(F)c1)N1CCCCN2[C@H](CO)[C@@H](c3ccc(-c4cncnc4)cc3)[C@H]2C1 | -27.3% (inactive)
CCOCc1nnc(NC(=O)CCS(=O)(=O)Cc2ccccc2)s1 | 50.3% (inactive)

Reference: PubChem BioAssay AID652154 (Broad Institute, 2013)
